The list is not random: actives were taken first. Their share in the collection is about 3.4%.
sPLA2-III inh = Blocks human group III sPLA2 activity; 370,000 tested, 0.56% active; QFRET BODIPY PC-A2 liposome hydrolysis, fluorescence; inhibition, % at 12.2 µM;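 active = inhibition above mean plus 3 SD of compounds lying within the high and low control bounds, cut at about 19% in these data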;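 note: 0% = median of test compound wells and 100% = no enzyme DMSO wells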
KLK7 zymogen act = proKLK7 (human) activation, primary screen | P49862 | purified proKLK7, EDANS-DABCYL substrate fluorescence; 100% is mature enzyme control, 0% vehicle | activation, % at 7 µM | 370,000 tested, 0.9% active | AID 652039;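 active = activation above the mean of all tested compounds plus 3 SD, computed per campaign excluding outliers beyond control limits, cut at about 13% in these data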
ADAM10 inh = inhibits human ADAM10; inhibition, % at 7 µM; O14672; recombinant ADAM10, EDANS/DABCYL FRET peptide cleavage, 3 h; 370,000 tested, 0.62% active;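 active = inhibition above a per-campaign cutoff equal to the mean of compounds falling between control-based bounds plus 3 SD, cut at about 20% in these data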;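 note: 0% = DMSO wells while the 100% control is not disclosed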
Target sequence (O14672 214-748 limits assumed): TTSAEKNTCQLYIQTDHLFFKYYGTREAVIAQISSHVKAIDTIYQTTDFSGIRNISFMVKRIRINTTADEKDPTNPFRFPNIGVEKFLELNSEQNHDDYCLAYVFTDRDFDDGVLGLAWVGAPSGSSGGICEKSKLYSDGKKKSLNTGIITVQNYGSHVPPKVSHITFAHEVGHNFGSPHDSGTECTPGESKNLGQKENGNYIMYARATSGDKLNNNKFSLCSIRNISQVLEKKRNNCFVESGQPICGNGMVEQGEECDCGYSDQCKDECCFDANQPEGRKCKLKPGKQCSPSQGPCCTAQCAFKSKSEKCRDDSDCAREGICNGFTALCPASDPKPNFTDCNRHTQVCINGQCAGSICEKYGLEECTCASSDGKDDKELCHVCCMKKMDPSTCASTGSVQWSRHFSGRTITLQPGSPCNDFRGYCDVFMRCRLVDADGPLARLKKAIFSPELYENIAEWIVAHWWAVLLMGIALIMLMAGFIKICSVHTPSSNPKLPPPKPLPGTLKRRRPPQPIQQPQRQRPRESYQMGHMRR
PLC-beta3 inh = PLC-beta3 (human) inhibition, primary screen; Q01970; Purified PLC-beta3, fluorogenic substrate, fluorescence; inhibition, % at 12.2 µM; 370,000 tested, 0.18% active; AID 720704; in the data active = inhibition above about 11%;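 note: 0% = median of compound wells on plate and 100% = full blocker control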
PLCg1 inh = PLC-gamma1 (human) inhibition, primary screen | P19174 | purified PLC-gamma1, fluorogenic substrate, fluorescence | inhibition, % at 12.2 µM | 370,000 tested, 0.84% active | AID 720700; in the data active = inhibition above about 9.5%
ADAM17 inh = ADAM17 inhibition, QFRET primary screen; recombinant ADAM17, EDANS/DABCYL FRET peptide cleavage; P78536; 370,000 tested, 0.83% active; AID 720648; inhibition, % at 6.95 µM;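 active = inhibition above the mean of compounds lying between control limits plus 3 SD, set per campaign, cut at about 8.5% in these data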;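 note: 0% = DMSO-only wells as the low control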
ADAM10 confirm = confirmation of inhibitors of human ADAM10; shares compounds with ADAM10 inh; inhibition, % at 6.95 µM; ADAM10 QFRET peptide cleavage, EDANS fluorescence; 2,100 tested, 1% active; AID 743208;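 active = inhibition above about 20% chosen separately for each screening run, limit read from the data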;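 note: 0% = DMSO wells and 100% = marimastat wells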
ADAM17 ctr = counter-screen for ADAM10 exosite inhibitors: inhibitors of human ADAM17; shares compounds with ADAM10 inh; ADAM17 QFRET peptide cleavage, EDANS fluorescence; inhibition, % at 6.95 µM; 2,100 tested, 0.5% active;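 active = mean triplicate inhibition above the solvent-only control wells' mean plus 3 SD, cut at about 12% in these data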;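 note: 0% = DMSO wells and 100% = marimastat wells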
* hit, by the source's call.

How did O=C(NCc1ccccc1)[C@H]1CCCN1C(=O)[C@H]1CCCN1C(=O)c1ccc(OC(F)(F)F)cc1 do in these assays?
sPLA2-III inh: 8; KLK7 zymogen act: 0; ADAM10 inh: -2; PLC-beta3 inh: -1; PLCg1 inh: 3; ADAM17 inh: -5

What do the screens show for `COc1ccc(CN(C2CCCCC2C)S(=O)(=O)c2ccc(S(=O)(=O)N(C)C)cc2)cc1OC` (stereo not given)?
sPLA2-III inh: -19; KLK7 zymogen act: 0; ADAM10 inh: 22*; PLC-beta3 inh: 1; PLCg1 inh: 2; ADAM17 inh: 5; ADAM10 confirm: 8; ADAM17 ctr: 2

How did CCCCCn1cc(CCC(=O)Nc2ccc(N(C)c3ccccn3)cc2)c2ccccc21 do in these assays?
sPLA2-III inh: -22; KLK7 zymogen act: -4; ADAM10 inh: -11; PLC-beta3 inh: -36; PLCg1 inh: -30; ADAM17 inh: 2

Results for C[C@@H]1ON(C)[C@H]2C[C@H]3c4[nH]c5cccc(-c6cccc(F)c6)c5c4CCN3C(=O)[C@@H]12 ?
sPLA2-III inh: -12; KLK7 zymogen act: -17; ADAM10 inh: -464; PLC-beta3 inh: -359; PLCg1 inh: -274; ADAM17 inh: -132

How did Cc1ccc2nc3n(c(=O)c2c1)-c1ccc(Cl)cc1C(=O)NC3CC(C)C (stereo not given) do in these assays?
sPLA2-III inh: 8; KLK7 zymogen act: -1; ADAM10 inh: -19; PLC-beta3 inh: -5; PLCg1 inh: 1; ADAM17 inh: -5

What do the screens show for `COP(=O)(O)C[C@@H]1CCc2cc(C)cc([C@H](CC(C)C)NC(=O)OCc3ccccc3)c2O1`?
sPLA2-III inh: -12; KLK7 zymogen act: 2; ADAM10 inh: -75; PLC-beta3 inh: -21; PLCg1 inh: -14; ADAM17 inh: -25

Results for COc1cc(NC(=O)c2cc(-c3ccccc3Cl)on2)cc(OC)c1OC ?
sPLA2-III inh: -8; KLK7 zymogen act: 0; ADAM10 inh: 33*; PLC-beta3 inh: -10; PLCg1 inh: -3; ADAM17 inh: 3; ADAM10 confirm: 4; ADAM17 ctr: 1

Results for COc1ccc(N2CCN(CCNS(=O)(=O)c3ccc(C)cc3)CC2)cc1 ?
sPLA2-III inh: 3; KLK7 zymogen act: 0; ADAM10 inh: 86*; PLC-beta3 inh: -4; PLCg1 inh: 0; ADAM17 inh: 3; ADAM10 confirm: 2; ADAM17 ctr: 2

What do the screens show for `Cc1ccc(-c2n[nH]c(=S)n2/N=C/C=C\c2ccccc2[N+](=O)[O-])cc1`?
sPLA2-III inh: 6; KLK7 zymogen act: 0; ADAM10 inh: 29*; PLC-beta3 inh: 6; PLCg1 inh: 4; ADAM17 inh: 8; ADAM10 confirm: 1; ADAM17 ctr: 0

How did O=C(Nc1ccc(N2CCCC2)cc1)c1ccc(Cl)cc1Cl do in these assays?
sPLA2-III inh: 12; KLK7 zymogen act: 0; ADAM10 inh: 20*; PLC-beta3 inh: 2; PLCg1 inh: -2; ADAM17 inh: 5; ADAM10 confirm: 9; ADAM17 ctr: 5

Results for CC(C)(C)c1nn(-c2ccccc2)c2[nH]c(=O)c(C=O)cc12 ?
sPLA2-III inh: -3; KLK7 zymogen act: 0; ADAM10 inh: 78*; PLC-beta3 inh: -94; PLCg1 inh: -65; ADAM17 inh: -2; ADAM10 confirm: 5; ADAM17 ctr: 2

Results for Cc1nn(-c2ccccc2)c(C)c1/C=N/NC(=O)c1cc(-c2cccc3ccccc23)n[nH]1 ?
sPLA2-III inh: -18; KLK7 zymogen act: -1; ADAM10 inh: 24*; PLC-beta3 inh: 3; PLCg1 inh: 3; ADAM17 inh: 8; ADAM10 confirm: 6; ADAM17 ctr: 2

How did Cc1cc(C)c(Cn2cnc(-c3ccc([N+](=O)[O-])cc3)c2)c(C)c1 do in these assays?
sPLA2-III inh: -2; KLK7 zymogen act: 0; ADAM10 inh: 29*; PLC-beta3 inh: -8; PLCg1 inh: -3; ADAM17 inh: -16; ADAM10 confirm: 4; ADAM17 ctr: 1

What do the screens show for `COC(=O)[C@]1(CC(C)C)N[C@H](c2ccc(-c3cccc(Cl)c3)cc2)[C@@H]2C(=O)N(C)C(=O)[C@@H]21`?
sPLA2-III inh: 0; KLK7 zymogen act: 1; ADAM10 inh: 23*; PLC-beta3 inh: 3; PLCg1 inh: 3; ADAM17 inh: 6; ADAM10 confirm: 8; ADAM17 ctr: 2

How did CC1CC1C(=O)OCC(=O)Nc1ccc(N=Nc2ccccc2)cc1 (stereo not given) do in these assays?
sPLA2-III inh: -11; KLK7 zymogen act: 0; ADAM10 inh: 17; PLC-beta3 inh: 4; PLCg1 inh: 5; ADAM17 inh: 6

What do the screens show for `O=C(Nc1ccccc1)c1ccc(-c2ccccc2Cl)o1`?
sPLA2-III inh: -25; KLK7 zymogen act: 1; ADAM10 inh: 20*; PLC-beta3 inh: -17; PLCg1 inh: -14; ADAM17 inh: 4; ADAM10 confirm: 6; ADAM17 ctr: 2

Results for COc1ccccc1NC(=S)N(CCCN1CCOCC1)Cc1cn(C)c2ccccc12 ?
sPLA2-III inh: 5; KLK7 zymogen act: 0; ADAM10 inh: -4; PLC-beta3 inh: -1; PLCg1 inh: 0; ADAM17 inh: -2

Results for Cn1c(=O)c2c(nc(N3CCCCC3)n2CC(O)COc2ccccc2)n(C)c1=O (stereo not given) ?
sPLA2-III inh: 3; KLK7 zymogen act: -1; ADAM10 inh: 21*; PLC-beta3 inh: -1; PLCg1 inh: 4; ADAM17 inh: 0; ADAM10 confirm: -1; ADAM17 ctr: 0

What do the screens show for `Cc1ccc(Sc2ncccc2COC(=O)Nc2ccccc2)cc1`?
sPLA2-III inh: -11; KLK7 zymogen act: 1; ADAM10 inh: 22*; PLC-beta3 inh: 2; PLCg1 inh: 2; ADAM17 inh: 8; ADAM10 confirm: 6; ADAM17 ctr: 3

How did CN(C)S(=O)(=O)c1cccc(C(=O)N/N=C\c2ccc(-c3ccccn3)cc2)c1 do in these assays?
sPLA2-III inh: 6; KLK7 zymogen act: 2; ADAM10 inh: -39; PLC-beta3 inh: -6; PLCg1 inh: -2; ADAM17 inh: -10

What do the screens show for `CC(C)Oc1cccc(-c2n[nH]c(=S)n2N=Cc2ccc(O)cc2O)c1`?
sPLA2-III inh: 5; KLK7 zymogen act: 0; ADAM10 inh: -6; PLC-beta3 inh: -18; PLCg1 inh: -13; ADAM17 inh: -1

Source: PubChem
